Measured values published in PubChem BioAssay (NCATS).
Activity calls are given as the source filed them. Calls come from the whole dose curve; as a rule, active = well fitted curve in the direction sought with a large enough effect; inconclusive = small, poorly fitted or top-dose-only effect, or another doubt; inactive = no such curve, though single readings can be large or run the other way.

molecular target: Galactokinase (Homo sapiens) (UniProt P51570); assay: qHTS Validation Assay for Inhibitors of Human Galactokinase (GALK) (AID 493189); conditions: purified human GALK enzyme activity, qHTS 7-point titration; series mostly up to 57.5 µM
Excerpt: NIH Molecular Libraries Probe Production Centers Network [MLPCN]
NIH Chemical Genomics Center [NCGC]
Assay Submitter (PI): Kent Lai (University of Utah School of Medicine, 50 N Mario Capecchi Drive, Salt Lake City, UT 84132)
Inherited deficiency of galactose-1-phosphate uridyltransferase (GALT) can result in a potentially lethal disorder called Classic Galactosemia (OMIM 230400). Several lines of evidence indicate that an elevated level of galactose-1-phosphate (gal-1-p), the product of galactokinase (GALK), is a major, if not sole, pathogenic mechanism in patients with classic galactosemia. Therefore, finding inhibitors of GALK is a potential novel therapy for this inherent metabolic disease and is the long term goal of this project.
GALK (provided by the assay submitter) was assayed using ATP and D-(+)-Galactose (Sigma-Aldrich cat# G0750) as substrates. Promega Kinase-Glo Plus (cat# V3774) technology was used to detect the residual ATP following kinetic reaction. Briefly, the Kinase-Glo Plus contains Ultra-Glo [2] luciferase and D-luciferin which generates a bioluminescence signal from the remaining ATP.
NCGC Assay Protocol Summary:
Three uL/well of ATP-buffer solution (35 uM ATP, 20mM HEPES pH8.0, 5 mM MgCl2, 60 mM NaCl, 1 mM DTT, 0.01% BSA final concentration) was dispensed into 1536-well, assay plates (Greiner, solid white medium-binding plates) with Aurora Discovery BioRAPTR Flying Reagent Dispenser (FRD; Beckton-Dickenson). Compound solution (23 nL) was transferred to the assay plate using the Kalypsys 1536-pin tool. One uL/well GALK-galactose solution (5 nM GALK, 100 uM galactose, 20 mM HEPES pH8.0, 5 mM MgCl2, 60 mM NaCl, 1 mM DTT, 0.01% BSA final concentration) was then added using the FRD yielding a total kinase reaction volume of 4 uL/ well. After 1 hour of room temperature incubation, 4 uL Kinase-Glo Plus reagent was added for a final assay volume of 8 uL/ well. Luminescence was detected with the ViewLux plate reader (Perkin Elmer, Waltham, MA) after 10 min incubation using a 1 sec exposure time and 2x binning.

Galactokinase (Homo sapiens), sequence (P51570 whole entry, looked up): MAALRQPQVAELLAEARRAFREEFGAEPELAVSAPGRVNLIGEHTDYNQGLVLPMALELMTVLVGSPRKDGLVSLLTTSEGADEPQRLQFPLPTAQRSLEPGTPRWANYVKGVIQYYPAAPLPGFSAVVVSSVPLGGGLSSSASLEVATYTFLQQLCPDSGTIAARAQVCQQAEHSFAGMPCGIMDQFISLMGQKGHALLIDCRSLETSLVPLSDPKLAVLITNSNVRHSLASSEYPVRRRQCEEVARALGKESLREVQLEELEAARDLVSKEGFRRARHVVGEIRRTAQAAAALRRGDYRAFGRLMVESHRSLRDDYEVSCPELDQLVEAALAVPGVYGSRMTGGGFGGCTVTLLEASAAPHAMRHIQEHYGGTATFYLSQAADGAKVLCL

| Structure (SMILES) | outcome |
| --- | --- |
| C[C@H]1OC[C@@H](C[N+](C)(C)C)O1 | inactive |
| O=C(O)C1C2CCC(O2)C1C(=O)O (stereo not given) | inactive |
| CCCC[N+]1(C)C2CC(OC(=O)C(CO)c3ccccc3)CC1C1OC12 (stereo not given) | inactive |
| CN1C[C@@H](CS(=O)(=O)N(C)C)C[C@@H]2c3cccc4c3c(cn4C)C[C@H]21 | inactive |
| CCCN(CCC)[C@@H]1CCc2c(F)ccc(O)c2C1 | inactive |
| CC1Cc2cc3c(cc2C(c2ccc(N)cc2)=NN1)OCO3 (stereo not given) | inactive |
| C[C@]12CC[C@H](OS(=O)(=O)O)CC1=CCC1C2CC[C@]2(C)C(=O)CC[C@@H]12 (stereo not given in full) | inactive |
| Nc1ncnc2c1ncn2[C@@H]1O[C@H](COP(=O)(O)CP(=O)(O)OP(=O)(O)O)[C@H](O)[C@H]1O | inactive |
| CCCN1CCc2cc(O)cc3c2C1Cc1ccc(O)c(O)c1-3 (stereo not given) | inactive |
| NCC#Cc1ccccc1 | inactive |
| CCN(CC)C(=O)N[C@@H]1C[C@@H]2c3cccc4[nH]cc(c34)C[C@H]2N(C)C1 | inactive |
| CCC(CO)NC(=O)[C@@H]1C=C2c3cccc4[nH]cc(c34)C[C@H]2N(C)C1 (stereo not given in full) | inactive |
| N#CC(=Cc1ccc(O)c(O)c1)C(N)=S | inactive |
| CC[C@@H](CO)NC(=O)[C@H]1C=C2c3cccc4c3c(cn4C)C[C@H]2N(C)C1 | inactive |
| Oc1ccc2c3c1O[C@H]1[C@@H](O)CC[C@@]4(O)C(C2)N(CC2CCC2)CCC314 (stereo not given in full) | inactive |
| CCCN1CCc2cccc3c2C1Cc1ccc(O)c(O)c1-3 (stereo not given) | inactive |
| CCc1c(C(=O)OC)ncc2[nH]c3cc(OC)c(OC)cc3c12 | inactive |
| C[C@]12CC[C@H]3[C@@H](CCC4C[C@H](O)CC[C@@]43C)[C@@H]1CC[C@@H]2O (stereo not given in full) | inactive |
| COC(=O)C(N)CCCN=C(N)N[N+](=O)[O-] (stereo not given) | inactive |
| C=CCN1CC[C@@]2(C)c3cc(O)ccc3CC1[C@@H]2C | inactive |

| Structure (SMILES) | outcome |
| --- | --- |
| NC(Cn1ccc(=O)[nH]c1=O)C(=O)O (stereo not given) | inactive |
| CCCN(CCC)C(=O)Cc1c(-c2ccc(Cl)cc2)nc2c(Cl)cc(Cl)cn12 | inactive |
| COc1ccc2c3c1O[C@H]1C(=O)CC[C@@]4(O)C(C2)N(CC2CC2)CCC314 (stereo not given in full) | inactive |
| O=C(OC1CCN(CCCl)CC1)C(c1ccccc1)c1ccccc1 | inactive |
| C[C@]12CC[C@@H](O)CC1CCC1C2CC[C@]2(C)C(=O)CC[C@@H]12 (stereo not given in full) | inactive |
| C/C=C(/C)C(=O)O[C@H]1C(C)=C2C([C@@H]1OC(=O)CCCCCCC)[C@@](C)(OC(C)=O)C[C@@H](OC(=O)CCC)[C@@]1(O)[C@H]2OC(=O)[C@@]1(C)O (stereo not given in full) | inactive |
| C[N+]1(C)C2CC(OC(=O)C(CO)c3ccccc3)CC1C1OC12 (stereo not given) | inactive |
| C=CCN1CCc2cccc3c2C1Cc1ccc(O)c(O)c1-3 (stereo not given) | inactive |
| COc1cc(C=C(C#N)C#N)cc(O)c1O | inactive |
| NNCc1cccc(O)c1 | inactive |
| CC(C)(O)C1C2OC(=O)C1[C@]1(O)C[C@H]3O[C@]34C(=O)O[C@H]2[C@]14C (stereo not given in full) (tested in a mixture with another compound) | inactive |
| CCCCN1C2CCC1CC(OC(c1ccc(F)cc1)c1ccc(F)cc1)C2 (stereo not given) | inactive |
| CC12CCC3C(CCC4=C(O)C(=O)CCC43C)C1CCC2=O (stereo not given) | inactive |
| COc1cc(C[C@@H](C)N)c(OC)cc1I | inactive |
| CCN1C[C@]2(C)CC[C@H](O)[C@@]34[C@@H]5C[C@@H]6[C@@H](OC)C[C@@](O)(C5[C@H]6O)[C@@H](C[C@@H]23)[C@@H]14 | inactive |
| CC(C)[C@@]1(NC(=O)[C@@H]2C[C@@H]3c4cccc5[nH]cc(c45)C[C@H]3N(C)C2)O[C@@]2(O)C3CCCN3C(=O)[C@H](Cc3ccccc3)N2C1=O (stereo not given in full) | inactive |
| CCCN1CCC[C@@H]2Cc3n[nH]cc3C[C@H]21 | inactive |
| CCNC(=O)[C@H]1O[C@@H](n2cnc3c(N)ncnc32)[C@H](O)[C@H]1O | inactive |
| C[C@]12CC[C@H](O)CC1=CCC1C2CC[C@]2(C)C(=O)CC[C@@H]12 (stereo not given in full) | inactive |
| CCCN1CCCC(c2cccc(O)c2)C1 (stereo not given) | inactive |
